hcDAF-12 act: H. contortus DAF-12 activation, primary screen; HEK293 hcDAF-12 lit1-tk-luc reporter, luminescence; 0% DMSO, 100% Δ7-dafachronic acid; activation, % at 6.8 µM; 370,000 tested, 1.4% active;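 active means activation above the mean of all tested compounds plus 3 SD, cut at about 5.5% in these data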;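 further: 100% = response to 3 µM Δ7-dafachronic acid high control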
DAX1 inh: DAX1 (NR0B1) inhibition, primary screen; inhibition, % at 6.8 µM; HEK293T StAR-luciferase reporter, SF-1/DAX-1 repression relief; 370,000 tested, 1.1% active; AID 652010;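 active means inhibition above the mean over all tested compounds plus 3 SD, cut at about 3.6% in these data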;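 further: 0% = DAX-1 cells with DMSO and 100% = cells lacking DAX-1 with DMSO; higher inhibition means more luminescence from relief of DAX-1 repression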
hgDAF-12 ag: hgDAF-12 agonism, primary luciferase screen; 370,000 tested, 1.8% active; HEK293 GAL4-hgDAF12 UAS-luciferase reporter, agonist luminescence; normalized to butyrate control; activation, % at 6.8 µM;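 active means activation above a cutoff set at the mean of all screened compounds plus 3 SD, cut at about 10% in these data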;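 further: 0% = DMSO wells and 100% = sodium butyrate wells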
ssDAF-12 act: activates DAF-12 receptor from parasite S. stercoralis. HEK293 ssDAF-12/GRIP1 lit1-tk-luc reporter, luminescence; % of 3 µM dafachronic acid response. activation, % at 6.8 µM. 370,000 tested, 1% active. AID 652126;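 active means activation above the mean over all tested compounds plus 3 SD, cut at about 0.9% in these data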;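 further: 0% = DMSO-only wells and 100% = 3 µM delta7-dafachronic acid wells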
SMARCA2 activ: activators of SMARCA2 function. MG213 cells, MMTV-luciferase reporter, dexamethasone, overnight. activation, % at 9.1 µM. 370,000 tested, 1% active; in the data active means activation above about 7.8%;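 further: 0% = vehicle wells and 100% = reference activator wells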
SMARCA2 conf: confirmation of SMARCA2 (BRM) function activators | shares compounds with SMARCA2 activ | MG213 cells, MMTV-luciferase with dexamethasone, luminescence, overnight; MG213 cells expressing E1A, Rb sequestered; DMSO wells 0%, reference activator 100% | activation, % at 9.1 µM | 3,500 tested, 30% active | AID 652260;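 active means activation above its plate's cutoff, the mean activation of tested wells plus 3 SD, cut at about 7.9% in these data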
GAL4-VP16 Luc: GAL4-VP16 reporter activation counter-screen; AID 686939; activation, % at 9.1 µM; shares compounds with SMARCA2 activ; 3,500 tested, 41% active; HEK293 GAL4-VP16 pG5luc reporter, luciferase luminescence; scaled: DMSO wells 0%, SAHA wells 100%;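 active means activation above the solvent-only control well mean plus 3 SD, averaged across control plates, cut at about 5.2% in these data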
Numbers without * were called inactive. Rows were chosen to be rich in hits. Some 4.2% of all compounds tested hit in one or more screens of this group.

Screening CCOC(=O)C1=C(C)NC(=O)C(C#N)C1c1ccncc1 (stereo unspecified) returned hcDAF-12 act 2, DAX1 inh 0, hgDAF-12 ag 0, ssDAF-12 act -1, SMARCA2 activ 9.8*, SMARCA2 conf -3 and GAL4-VP16 Luc -2.
CC1=[N+]([O-])C(C)(C)C(c2ccc(Br)cc2)=[N+]1[O-] was read as hcDAF-12 act 0, DAX1 inh 0, hgDAF-12 ag 1, ssDAF-12 act -1, SMARCA2 activ 12*, SMARCA2 conf 1 and GAL4-VP16 Luc 0.
OC(c1ccc(Cl)cc1)C(O)c1nc2ccccc2[nH]1 (stereo unspecified) was read as hcDAF-12 act 0, DAX1 inh -1, hgDAF-12 ag 2, ssDAF-12 act -2 and SMARCA2 activ -2.
For COc1ccc(NC(=O)C2C(c3ccc4c(c3)OCO4)=Nc3ccccc3N2C(=O)c2cccc(C(F)(F)F)c2)cc1 (stereo unspecified) the results were hcDAF-12 act 1, DAX1 inh 3, hgDAF-12 ag 4, ssDAF-12 act 0 and SMARCA2 activ 6.
`CC(C)C(=O)Nc1ccc(C(=O)N/N=C/c2cc(Br)cc(Br)c2O)cc1` gave hcDAF-12 act -2, DAX1 inh 0, hgDAF-12 ag -2, ssDAF-12 act -1, SMARCA2 activ 11*, SMARCA2 conf -2 and GAL4-VP16 Luc -1.
`COC(=O)Nc1ccc(OCc2ccccc2)cc1` gave hcDAF-12 act 1, DAX1 inh 2, hgDAF-12 ag 6, ssDAF-12 act -1, SMARCA2 activ 14*, SMARCA2 conf 18* and GAL4-VP16 Luc 5.
`CC(C)C(=O)Nc1sc2c(c1C#N)CCCCC2` gave hcDAF-12 act -2, DAX1 inh -1, hgDAF-12 ag 3, ssDAF-12 act -1, SMARCA2 activ 12*, SMARCA2 conf 2 and GAL4-VP16 Luc 2.
Screening Cc1ccc2nc(Cl)c3cc(C(=O)NCCCN4CCCC4)sc3c2c1 returned hcDAF-12 act 4, DAX1 inh 2, hgDAF-12 ag 1, ssDAF-12 act 0, SMARCA2 activ 14*, SMARCA2 conf 10* and GAL4-VP16 Luc 1.
CCCCCCCCN1C(=O)[C@@H](CC(=O)N2CCN(C(=O)C3CC3)CC2)C[C@@]2(C(=O)OC)C1=C[C@H](C(C)C)O[C@@H]2C1CC1 was read as hcDAF-12 act -2, DAX1 inh -1, hgDAF-12 ag 4, ssDAF-12 act -1 and SMARCA2 activ -1.
Screening O=C(Nc1ccc2ccccc2c1)c1cc(F)c(F)cc1Cl returned hcDAF-12 act 0, DAX1 inh 3, hgDAF-12 ag 10, ssDAF-12 act 0 and SMARCA2 activ 4.
C#CCNC(=O)C[C@H]1C(=O)N(CCCOC)C2=CCCCC[C@]21C(=O)OC was read as hcDAF-12 act 1, DAX1 inh 0, hgDAF-12 ag -3, ssDAF-12 act -1 and SMARCA2 activ -3.
For N#Cc1cccc(CNCC(=O)N2CCC3(CC2)OCCO3)c1 the results were hcDAF-12 act 0, DAX1 inh 0, hgDAF-12 ag -1, ssDAF-12 act -1 and SMARCA2 activ -4.
Screening COc1ccc(-c2noc(CSc3nc4ccccc4c(=O)n3-c3ccc(C)cc3)n2)cc1 returned hcDAF-12 act -2, DAX1 inh 1, hgDAF-12 ag 1, ssDAF-12 act -2, SMARCA2 activ 12*, SMARCA2 conf -4 and GAL4-VP16 Luc 0.
Screening CN(C)CCNC(=O)c1ccc(COc2ccc(Cl)cc2Cl)cc1 returned hcDAF-12 act 1, DAX1 inh 1, hgDAF-12 ag 2, ssDAF-12 act -1, SMARCA2 activ 8.0*, SMARCA2 conf 10* and GAL4-VP16 Luc 1.
For O=C(OCC#CCSc1nnc(-c2cccc3ccccc23)o1)c1ccc(OC(F)(F)F)cc1 the results were hcDAF-12 act -1, hgDAF-12 ag 0 and ssDAF-12 act -2.
Screening Cc1nc(SC(C(N)=O)c2ccccc2)c(C#N)c(C)c1C (stereo unspecified) returned hcDAF-12 act 0, DAX1 inh 0, hgDAF-12 ag 0, ssDAF-12 act -1, SMARCA2 activ 8.3*, SMARCA2 conf 3 and GAL4-VP16 Luc 2.
`CC1(C(=O)NS(=O)(=O)c2cccc(C#N)c2)CCN1C(=O)Cc1ccccc1Cl` (stereo unspecified) gave hcDAF-12 act 0, DAX1 inh 0, hgDAF-12 ag -2, ssDAF-12 act -2 and SMARCA2 activ -3.
`Cc1ccc(CONC(=O)c2ccc(Cl)cc2)cc1` gave hcDAF-12 act 1, DAX1 inh 1, hgDAF-12 ag 6, ssDAF-12 act -1 and SMARCA2 activ 1.
CCOc1ccc(-c2csc(N3CCC(C(N)=O)CC3)n2)cc1 was read as hcDAF-12 act 4, hgDAF-12 ag 4 and ssDAF-12 act -2.
`COCOCCn1cc(CN2CCS(=O)(=O)N(Cc3ccc(-c4ccc(Cl)c(Cl)c4)cc3)C(C(C)C)C2=O)nn1` (stereo unspecified) gave hcDAF-12 act -1, DAX1 inh -2, hgDAF-12 ag -4, ssDAF-12 act -2 and SMARCA2 activ -7.
Screening Cc1ccccc1N(C)C(=O)CN1CCN(c2nc(-c3ccccc3)cs2)CC1 returned hcDAF-12 act -1, DAX1 inh -1, hgDAF-12 ag -3, ssDAF-12 act -2 and SMARCA2 activ -4.
O=C(Cn1cnc2ccccc2c1=O)N1CCN(C(=O)C2CCCO2)CC1 (stereo unspecified) was read as hcDAF-12 act 0, DAX1 inh 1, hgDAF-12 ag 3, ssDAF-12 act -1 and SMARCA2 activ -5.
`CC1CCN(C(=O)COc2ncnc3ccccc23)CC1` gave hcDAF-12 act 1, DAX1 inh 1, hgDAF-12 ag -2, ssDAF-12 act -1 and SMARCA2 activ 0.
For COc1cccc(C(=O)NC(=O)Nc2cc(C)on2)c1 the results were hcDAF-12 act 3, DAX1 inh 2, hgDAF-12 ag 10, ssDAF-12 act -1, SMARCA2 activ 8.4*, SMARCA2 conf 4 and GAL4-VP16 Luc 8.7*.
O=c1c2ccccc2sc2c(CO)ccc(NCCN3CCCCC3)c12 was read as hcDAF-12 act 2, DAX1 inh 0, hgDAF-12 ag -4, ssDAF-12 act 1, SMARCA2 activ 8.6*, SMARCA2 conf 29* and GAL4-VP16 Luc -1.
CCCc1cc(C(=O)OC)c2ccccc2n1 was read as hcDAF-12 act 0, DAX1 inh 0, hgDAF-12 ag 2, ssDAF-12 act -1, SMARCA2 activ 8.3*, SMARCA2 conf -2 and GAL4-VP16 Luc 1.
